Shown are actives, neighbours in structure and some others; about 13% of the full set was active somewhere.
USP30 inh: inhibitors of human USP30 deubiquitinase. Ubiquitin carboxyl-terminal hydrolase 30 (Homo sapiens), Q70CQ3. purified USP30, Ub-rhodamine cleavage fluorescence. inhibition, % at 25 µM. hit rate 5.3% among 47,000. AID 1645860, 2021
USP8 inh: inhibitors of human USP8 deubiquitinase; purified USP8, Ub-rhodamine cleavage fluorescence, 30 min; inhibition, % at 20 µM; hit rate 4.2% among 47,000; AID 1645853, 2021
USP28 inh: inhibitors of human USP28 deubiquitinase; Ubiquitin carboxyl-terminal hydrolase 28 (Homo sapiens), Q96RU2; hit rate 3% among 47,000; inhibition, % at 25 µM; purified USP28, Ub-rhodamine cleavage fluorescence, 30 min
USP17 block: inhibitors of human USP17 deubiquitinase; Ubiquitin carboxyl-terminal hydrolase 17-like protein 5 (Homo sapiens), A8MUK1; purified USP17, Ub-rhodamine cleavage fluorescence, 3 h; inhibition, % at 50 µM; hit rate 6.5% among 47,000; AID 1645855, 2021
Target sequence (A8MUK1 whole entry, looked up): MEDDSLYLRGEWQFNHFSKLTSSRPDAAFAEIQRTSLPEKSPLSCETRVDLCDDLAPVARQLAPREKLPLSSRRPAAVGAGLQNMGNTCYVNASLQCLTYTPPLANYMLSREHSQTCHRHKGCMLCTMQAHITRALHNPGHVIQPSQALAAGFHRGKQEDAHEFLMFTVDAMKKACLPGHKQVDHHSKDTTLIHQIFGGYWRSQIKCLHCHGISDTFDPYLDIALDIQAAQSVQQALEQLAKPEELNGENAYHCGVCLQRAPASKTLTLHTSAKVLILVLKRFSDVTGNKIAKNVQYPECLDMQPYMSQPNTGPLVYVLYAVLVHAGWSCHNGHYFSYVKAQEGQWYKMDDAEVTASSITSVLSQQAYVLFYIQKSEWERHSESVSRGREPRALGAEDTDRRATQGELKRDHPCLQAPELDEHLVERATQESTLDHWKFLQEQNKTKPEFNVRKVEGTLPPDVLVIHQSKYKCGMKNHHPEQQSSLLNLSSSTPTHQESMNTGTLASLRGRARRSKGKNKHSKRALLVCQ
Each line names hits and unclear results; the compound was inactive in the other large screens. Cut-off read from the data, not from the text of the source: active = inhibition above about 30%; inactive = the rest.

Cc1cc(N2CCOCC2)nc2ccc(NC(=O)CCC(=O)NCc3ccc(F)cc3)cc12	none
Cc1ccc(NC(=O)C(C)Nc2nc(Nc3ccccc3)nc(Nc3ccccc3)n2)cc1 (stereo unspecified)	USP30 inh 44.7
O=C(Cn1c(=O)c2ccccc2n(CC(=O)Nc2ccc(Br)cc2)c1=O)NCc1ccco1	USP8 inh 44, USP17 block 31
Cc1ccc(C2(C(F)(F)F)NC(=O)Nc3nc(N4CCCC4)sc32)cc1 (stereo unspecified)	none
CCN1C(SCc2ccc(F)cc2)=NS(=O)(=O)c2ccccc21	USP28 inh 61.8
COc1ccc(N(C)S(=O)(=O)c2cccc(C(=O)OC(C)C(=O)Nc3cccc(C(C)=O)c3)c2)cc1 (stereo unspecified)	none
NC(=O)C1CCN(C(=O)c2ccc3c(=O)n(CCc4ccccc4)c(=O)[nH]c3c2)CC1	none
O=S1(=O)Cc2cnc(NCC3CC3)nc2[C@H]2CN(Cc3ccccc3)C[C@H]21	none
CC(Oc1ccc(F)cc1)C(=O)Nc1cccc2cccnc12 (stereo unspecified)	none
O=C(NCc1ccco1)c1nc(-c2ccc(N3CCCCC3)nc2)no1	none
O=C(CN1CCn2c(cnc2C(F)(F)F)C1=O)Nc1cccc(F)c1	none
CCN(CCO)c1ncnc2c1sc1nc(-c3ccccc3)c3c(c12)CCC3	USP17 block 32.8
Nc1ncnc(SCc2ccc(Cl)cc2)n1	USP17 block 54
COc1ccccc1C(=O)NCc1csc(-c2ccccc2)n1	none
Cc1ccccc1Cn1cccc(-c2nc(C3CC3)no2)c1=O	USP28 inh 37.9
C[C@]12C(=O)N(Cc3ccco3)CC(=O)N1CC(c1ccc(Br)cc1)c1c2[nH]c2ccccc12 (stereo partly specified)	USP17 block 34.0
C=C1CCC[C@]2(C)C[C@H]3OC(=O)C(CN4CCN(C(c5ccccc5)c5ccccc5)CC4)[C@H]3CC12 (stereo partly specified)	none
CC1(C)Cc2c(c(-c3ccco3)nc3sc4c(NCc5ccccn5)ncnc4c23)CO1	USP17 block 37.8
CC(C)C[C@@H]1NC(=O)[C@H](CCCN)NC(=O)[C@H](C(C)C)NC(=O)[C@H](Cc2ccc(O)cc2)NC(=O)[C@H](CCC(N)=O)NC(=O)[C@H](CC(N)=O)NC(=O)[C@@H](Cc2ccccc2)NC(=O)[C@H](Cc2ccccc2)NC(=O)[C@@H]2CCCN2C(=O)[C@@H](Cc2ccccc2)NC1=O	USP28 inh 39.4
Cc1cc(=O)n2nc(-c3cccs3)nc2n1CC(=O)Nc1cccc(C(F)(F)F)c1	none
COC(=O)c1cc(C#N)c(NCc2ccccc2)nc1C	USP17 block 59
Cc1ccc(NC(=O)c2ccn(COc3ccc(F)cc3)n2)nc1	USP17 block 59.9
COC1=C(OC)C(=O)C(C/C=C(/C)CC/C=C(\C)CC/C=C(\C)CC/C=C(\C)CC/C=C(\C)CC/C=C(\C)CCC=C(C)C)=C(C)C1=O	none
O=C(Nc1ccccc1)C1Cn2ccnc2C2(CCN(S(=O)(=O)C3CC3)CC2)O1 (stereo unspecified)	none
Cc1cc(C)nc(SCC(=O)N(Cc2ccco2)C2(C(=O)Nc3c(C)cccc3C)CCCCC2)n1	USP30 inh 40.3, USP17 block 57.8
C=C1Nc2ccccc2C(=O)N1c1cccc(NC(=O)c2cccc(F)c2)c1	none
Cc1cc(N2CCCCC2)nc2ccc(NC(=O)CCC(=O)NC(C)c3ccc4c(c3)OCCO4)cc12 (stereo unspecified)	USP17 block 36
O=C(CCCCn1c(=O)c2ccccc2n(CC(=O)Nc2ccc3c(c2)OCCO3)c1=O)NCc1ccco1	none
O=C(C1CCCN(Cc2cccc(Cl)c2)C1)N1CCC(Cc2ccccc2)CC1 (stereo unspecified)	none
O=C(c1csc(S(=O)(=O)N2CCOCC2)c1)N1CCCC1	none
COc1ccc(-c2cc3n(C)c(C)c(CCC(=O)NCc4ccc(F)cc4)c(=O)n3n2)cc1	USP30 inh 54, USP17 block 66
COc1cccc(NC(=O)Nc2ccc3nc4n(c(=O)c3c2)CCCC4)c1	USP8 inh 50, USP28 inh 55, USP17 block 34
COc1ccc(CCC(=O)Nc2ccc3nc(N4CCN(c5ncccn5)CC4)cc(C)c3c2)cc1	USP30 inh 30, USP8 inh 36
Cc1sc(-c2ccc(Cl)nc2)nc1OC(=O)c1ccc(F)cc1F	USP30 inh 44.5, USP17 block 53.3
CCn1cc(S(=O)(=O)NCc2ccccc2)c2cccnc21	USP8 inh 35.2, USP17 block 41.1
COc1ccccc1CNC(=O)C1CN(S(C)(=O)=O)c2cc(Cl)ccc2O1 (stereo unspecified)	none
COc1ccc(C(C)=O)cc1COC(=O)c1ccc2c(c1)S(=O)(=O)N=C1CCCCCN12	USP30 inh 38.1, USP17 block 45.3
COc1ccc(C(=O)CS(=O)(=O)c2ccccc2)cc1	none
COc1ccc(C(=O)N(O)c2ccccc2)cc1	USP8 inh 78
COc1ccc2cc(C(=O)NCc3ccccn3)[nH]c2c1	none
C[C@@H](c1ccccc1)N1C(=O)N[C@@H](CCC(=O)Nc2ccc3c(c2)OCO3)C1=O	USP8 inh 52
Cc1oc(-c2ccccc2)cc1C(=O)Nc1ccc(OC(F)(F)F)cc1	none
O=C1C2=C(C(c3ccccc3)=NCCN2)C(c2cccc(F)c2)N1c1ccccc1 (stereo unspecified)	USP30 inh 32
CC(=O)c1ccc(NC(=O)/C(=C/c2ccco2)n2nnnc2-c2ccccc2)cc1	USP8 inh 62, USP17 block 51
O=c1c(S(=O)(=O)N2CCCC2)cccn1Cc1ccc(F)cc1	none
O=C(O)C1CCN(C(=O)[C@H](Cc2c[nH]c3ccccc23)n2c(=O)[nH]c3ccccc3c2=O)CC1	none
COc1cccc(C(=O)Oc2ccc(-c3ccc(C)cc3)cc2C)c1	none
O=c1ccc(-c2nc(-c3ccncc3)no2)cn1Cc1noc(-c2ccccc2)n1	USP8 inh 53
Cc1cc(-c2nnc(CN3CCCCC3)o2)ccc1[N+](=O)[O-]	none
CCn1cc2c(n1)C(COC)CN(C(=O)c1cc(C)nn1CC)C2 (stereo unspecified)	USP30 inh 54.4, USP17 block 64.5
CCc1ccc(CNC(=O)C2CCN(c3nc4cccnc4n(CC)c3=O)CC2)cc1	none
CC(C)(C)C(=O)N1CCN(Cc2noc(-c3ccccc3)n2)CC1	none
COc1ccc(Cn2cccc(-c3nc(C4CC4)no3)c2=O)cc1F	USP28 inh 30.8
COc1ccc(CNS(=O)(=O)c2cc(-c3cc(C)no3)ccc2OC)cc1	none
COc1ccc(NC(=O)Cn2c(=O)n(CCCC(=O)NCCc3ccc(OC)c(OC)c3)c(=O)c3ccccc32)cc1Cl	none
Cc1cccc(C)c1NC(=O)C1(N(Cc2ccco2)C(=O)c2ccccc2F)CCCCC1	USP30 inh 35.8
